# Compounds with a hit are over-represented: about 1.9% of the library has one in this group of screens.
# HttQ103 aggreg – inhibitors of mutant huntingtin aggregate formation in PC12 cells | PC12 HttQ103-GFP aggregates, Acumen cytometry, 40 h | Potency, µM (top dose mostly 46.1 µM), most hits filed as inhibitors | 220,000 compounds, 1.1% hits; further: nearly all actives have a fitted effect of over 60% in size
#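 Quantitative HTS on tebufenozide-induced (100 nM) PC12 cells stably expressing polyQ103 Huntingtin exon 1–GFP. Reduction of bright GFP aggregates, detected by laser scanning cytometry after lysis, identified actives across the titration.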
# NPSR antagonist – neuropeptide S receptor (human) antagonism, cAMP; Q6W5P4; CHO-NPSR cells, cAMP TR-FRET, antagonist mode; Potency, µM (series often up to 38.3 µM), most hits filed as inhibitors; 220,000 compounds, 1% hits; further: nearly all actives have a fitted effect of over 50% in size
# Target sequence (Q6W5P4 whole entry, looked up): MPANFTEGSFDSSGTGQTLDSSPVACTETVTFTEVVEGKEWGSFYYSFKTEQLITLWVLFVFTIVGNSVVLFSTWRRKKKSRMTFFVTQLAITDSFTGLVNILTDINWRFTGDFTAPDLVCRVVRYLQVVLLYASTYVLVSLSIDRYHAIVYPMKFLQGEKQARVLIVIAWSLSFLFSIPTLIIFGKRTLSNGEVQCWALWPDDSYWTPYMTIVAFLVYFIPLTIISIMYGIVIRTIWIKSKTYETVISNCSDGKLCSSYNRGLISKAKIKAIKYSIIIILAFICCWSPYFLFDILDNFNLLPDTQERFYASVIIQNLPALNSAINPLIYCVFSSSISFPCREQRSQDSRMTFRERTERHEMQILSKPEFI
# ERK EGF block – blocks ERK signaling stimulated by EGF. HEK293-V1b, EGF-stimulated phospho-ERK AlphaScreen. Potency, µM (doses to about 11.5 µM), actives largely listed as inhibitors. 130,000 compounds, 0.41% hits; further: nearly all actives have a fitted effect of over 55% in size
#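 After overnight plating in 1% FBS, HEK293-V1b cells received test compound for half an hour, then a 5 min pulse of EGF (25 nM); ERK phosphorylation in lysates was read by bead-based AlphaScreen.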
# HTT cytoprotect – Huntington cell model cytoprotection by ATP luminescence. PC12 HTT-Q103 induced, cytoprotection, ATP luminescence, 40 h. Potency, µM (highest dose often 56.4 µM), most hits filed as activators. 230,000 compounds, 0.14% hits. AID 1471; further: nearly all actives have a fitted effect of over 45% in size
#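 Readout: ATPlite luminescence (ATP level). Model: stable PC12, inducible Htt exon1 Q103-GFP. Inducer: tebufenozide, 100 nM final. Compounds: dose series. No G418 in medium.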
# IMPase Li cell – membrane-permeable IMPase blocker, potentiated with lithium. CHO-M1 cells, IP1 TR-FRET (IP-One), carbachol + lithium. Potency, µM (top dose mostly 59.4 µM), most hits filed as inhibitors. 210,000 compounds, 0.35% hits. AID 1457;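 further: IP1 builds up when IMPase is blocked and the TR-FRET signal falls; nearly all actives have a fitted effect of over 50% in size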
#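 Test compounds were applied to CHO-M1 cells previously cultured for 16–30 h at 2000 per well. A small lithium amount accompanied them; after 30 min at 37C, IP1 was quantified by TR-FRET.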
# Numbers stand for hits; - = inactive; ? = inconclusive; . = not tested or not shown; ! = a repeat was not active; [ ] = another dose, or the depositor's remark. The call rests on the fitted dose curve; in most records, active means well fitted curve in the direction sought with a large enough effect; inconclusive means small, poorly fitted or top-dose-only effect, or another doubt; inactive means no such curve, though single readings can be large; an effect the other way counts as inactive or inconclusive.
SMILES,HttQ103 aggreg,NPSR antagonist,ERK EGF block,HTT cytoprotect,IMPase Li cell
O=C(CSc1nc(-c2ccccc2F)nc2nc[nH]c12)Nc1c(Cl)cc(Cl)cc1Cl,-,5µM,-,-[10 µM],?
CC(NC(=O)c1ccc(Cl)c(Cl)c1)c1ccc(-c2ccccc2)cc1 (centres undefined),-[9.22 µM],-,-,-[10 µM],.
O=C(O)c1cc(-c2ccco2)nc2ccc(Br)cc12,-,6.3µM!,-,-[1.9 µM],10µM!
O=C(O)[C@@H]1[C@@H](C(=O)O)[C@@]23CCCC2=C2CC[C@@]3(C(=O)O)[C@@]3(C(=O)O)C[C@@]213,.,.,.,.,-
COc1cc(/C=C(\C#N)c2nc3ccccc3[nH]2)cc(OC)c1O,-[9.22 µM],-,-,-[10 µM],-
C=CCOc1c(Cl)cc(CNc2ccc(C)c(Cl)c2)cc1OC,-,?,.,-[10 µM],-
CC(=O)OC1CC(OC(C)=O)[C@]2(C)C(CC(OC(C)=O)[C@@]3(C)C4=CC(=O)OC(c5ccoc5)[C@]4(C)CCC32)C1(C)C (some centres undefined),.,.,-,?,-
Cc1nc2c(C(=O)NCc3ccc4c(c3)OCO4)cnn2c(C)c1Cc1ccc(F)cc1Cl,-,10µM,.,-,-
Cc1ccc(NC(=O)c2cccs2)cc1S(=O)(=O)Nc1cccc(Cl)c1,-,-,20µM,-[1.9 µM],-
O=c1c2ccccc2oc2cc(O)c([C@@H]3COC[C@@H](CO)[C@@H](O)[C@@H](O)[C@H]3O)c(O)c12,.,.,.,-,.
Cc1ccc(C2C(C#N)=C(N)SC(N)=C2C#N)cc1,-,-,.,-[10 µM],?
Cc1cc(C(=O)CN2C(=O)NC3(CCCc4sccc43)C2=O)c(C)n1-c1ccccc1 (centres undefined),22µM,-,-,.,-
Cc1cc(N=Nc2ccc(Cl)cc2)cc(CN2CCCC2)c1O,-[9.22 µM],?,32µM,-[10 µM],.
CCc1c(C)nc2ncnn2c1NCCc1ccc(OC)cc1,?,-,.,-[10 µM],-
CN(C1CCCCC1)S(=O)(=O)c1ccc(NC(=O)c2ccc(Br)o2)cc1,22µM,-,.,-[10 µM],-
O=c1cc(-c2c(F)c(F)c(F)c(F)c2F)oc2c(F)c(F)c(F)c(F)c12,?,3.16µM,.,-,-
CCCOc1ccc(C(=O)NNC(=S)NC(=O)c2cc(-c3ccccc3)nc3ccccc23)cc1,7.1µM,-,.,-,-
COc1cc(/C=C(\C#N)c2nc3ccccc3[nH]2)cc(Br)c1OCc1ccc(F)cc1,-,5µM,.,-,-
COC(=O)[C@@H]1[C@@H](C#N)C2(c3ccccc3-c3ccccc32)N(c2ccc(Cl)cc2)N1C#N,?,10µM,-,-[10 µM],-
CCN1CCCC1Cn1c(-c2ccccc2)nc2c(N(CCOC)CCOC)nc(C)nc21 (centres undefined),.,.,-,-,-
CCOc1cc(N2CCOCC2)c(OCC)cc1NC(=O)CC12CC3CC(CC(C3)C1)C2,-,10µM,.,-,-
COc1ccc(-c2nc3ccccc3n2Cc2ccc(C)cc2)cc1,?,-,.,-,-
c1ccc(CCNc2ncnc3scc(C4COc5ccccc5O4)c23)cc1 (centres undefined),-,?,.,-,-
CC(NC(=O)CCl)c1ccc(Cl)c(Cl)c1 (centres undefined),22µM,-,.,-,-
Brc1ccc2c(c1)OCCOCCOc1cc(Br)ccc1OCCOCCOCCO2,25µM,-,.,-[10 µM],-
SMILES,HttQ103 aggreg,NPSR antagonist,ERK EGF block,HTT cytoprotect,IMPase Li cell
c1cncc(-c2cccnc2)c1,-,-,.,-,14.1µM
CC(C)(C)C(=O)Nc1sc(-c2ccccc2)cc1C(=O)O,-[9.22 µM],13µM,-,-[10 µM],.
Cc1cc(Cc2cc(C)c(N)cc2N)c(N)cc1N,.,.,.,-[10 µM],-
Cc1cccc2cc(C#N)c(SCC#N)nc12,-,?,-,.,14µM
COc1ccc(C2C(C(=O)c3ccccc3)N3c4ccccc4C=CC3C2[N+](=O)[O-])cc1 (centres undefined),18µM,?,?,-,-
COc1ccc(OCC(=O)Nc2cc(-c3nn(C)c(=O)c4ccccc34)ccc2OC)cc1,-,?,.,-,7.9µM
Cc1cc(N2CCOCC2)c2c(N)c(Br)cc(C)c2n1,2µM,-,.,-,-
O=[N+]([O-])c1ccc(Sc2cccc3cccnc23)c([N+](=O)[O-])c1,?,3.2µM,.,?,-
O=c1c2nccnc2[nH]c(=S)n1Cc1ccccc1,-,-,-,-,-
NC(C(=O)O)[C@H](O)C(=O)O (some centres undefined),.,.,.,-,-
O=C(NC1CCCCC1)C(c1ccc2ncccc2c1)N(Cc1ccc2c(c1)OCO2)C(=O)c1ccc2c(c1)OCCO2 (centres undefined),-,-,-,-[10 µM],-
CC1(C)Cc2ccccc2-c2c1c(=O)n(Cc1ccccc1)c1nnnn21,-,?,-,-[10 µM],-
CNC(=O)COC(=O)c1ccccc1C(=O)c1ccc(Cl)c([N+](=O)[O-])c1,28µM,?,?,-[10 µM],-
COC(=O)c1ccc(C(NC(=O)OCc2ccccc2)/C(F)=C/[C@@H](C)C(=O)NCCO)cc1 (some centres undefined),.,.,-,-,-
CCCCC[C@H](O)/C=C/[C@H]1OC(O)C[C@H](O)[C@@H]1C/C=C\CCCC(=O)O (some centres undefined),.,.,-,-,-
COc1ccc(C2CC(c3ccccc3)=NN2c2ccc(S(N)(=O)=O)cc2)cc1OC (centres undefined),-[9.22 µM],-,-,-,-
CC(=O)Oc1c(C)cc(Cl)cc1C(=O)Nc1ccc([N+](=O)[O-])cc1Cl,0.25µM,-,-,-[10 µM],-
CCCCCCCCCCCCCCCC(N)=O,.,.,-,-,-
CCCCn1c(NC(=O)c2ccc(Br)o2)c(S(=O)(=O)c2ccccc2)c2nc3ccccc3nc21,?,10µM,.,-,10µM
C/C(CC1CC(C)OC1=O)=N\NC(N)=S (centres undefined),-,-,-,-[10 µM],-
CCN(CC)CCCC(C)n1c(-c2ccccc2)nc2c(N(CCOC)CCOC)nc(C)nc21 (centres undefined),.,.,-,-,-
CCOC(=O)c1ccc(-n2c(O)c(/C=N/NC(=O)C3COc4ccccc4O3)c3ccccc3c2=O)cc1 (centres undefined),17.8µM,-,-,-[1.9 µM],-
O=C(c1ccc(Cl)cc1)c1nnc(-c2ccncc2)o1,-,-,.,-[10 µM],10µM
Cn1c(=Nc2ccc(N3CCOCC3)cc2)ccc2ccccc21,-,-,.,-,-
CCCC(CCC)=NNc1ccc(S(=O)(=O)Nc2ccccc2OC)cc1[N+](=O)[O-],-,-,14µM,.,-
Cc1ccccc1OCC1CO1 (centres undefined),.,.,.,-,-
COc1ccc(C(=O)N2CCC[C@@]3(CCN(Cc4ccncc4)C3)C2)cc1,.,.,-,?,-
O=C(Nc1ccc(F)cc1)Nc1cc(OCC(F)(F)F)cc(OCC(F)(F)F)c1,3.5µM,13µM,-,-[10 µM],-
N#Cc1c(NC(=O)CSc2n[nH]c(N)n2)oc(-c2ccccc2)c1-c1ccccc1,-,-,.,-,-
COc1ccccc1/C=C\C(=O)OC[C@@H]1CCCN2CCCC[C@H]12,.,.,-,-,-

# Assay outcomes from PubChem BioAssay.
